# Measurements as given in PubChem BioAssay (NCI).
# Compounds without any hit were thinned out: in the full panel of roughly 83,000, 20% have a hit.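 Testing used 96-well plates and a 48-hour single-concentration exposure. Example: -40 means 40% of the starting cells died.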 A number with no mark means an inactive call. Calls of active or inactive are those of the source. The calls were made as follows: active = growth percent below 10; inactive = the rest.
# Experiments:
# Assay in all cases: NCI-60 one-dose screen, 48 h (100 = growth as untreated, 0 = no growth, -100 = all killed)
# Details in all cases: 10 µM unless noted
# T-47D breast = tested on: T-47D breast
# BT-549 breast = tested on: BT-549 breast
# MDA-MB-435 melanoma = tested on: MDA-MB-435 melanoma
# SW-620 colon = tested on: SW-620 colon
# MCF7 breast = tested on: MCF7 breast
# HCT-116 colon = tested on: HCT-116 colon
# HCC-2998 colon = tested on: HCC-2998 colon
# KM12 colon = tested on: KM12 colon
Structure (SMILES),growth (T-47D breast),growth (BT-549 breast),growth (MDA-MB-435 melanoma),growth (SW-620 colon),growth (MCF7 breast),growth (HCT-116 colon),growth (HCC-2998 colon),growth (KM12 colon)
CCOC(=O)c1cn2ncnc(Oc3ccc(NC(=O)NCCN4CCN(C)CC4)c(Cl)c3)c2c1C,25.5%,77.8%,40.7%,69%,65.5%,45.3%,89.2%,91.4%
Nc1nc2ccccc2c2c(=O)c3cc(F)ccc3sc12,84.3%,106%,98.6%,107%,34.4%,99.4%,96.6%,99%
O=C1NC(=O)C(c2ccccc2)(c2ccccc2)N1Cc1cn(-c2c3ccccc3nc3ccccc23)nn1,63.6%,81.5%,94.4%,85.6%,73.9%,68.1%,104%,91.2%
CCOC(=O)c1[nH]c(C)c(C(=O)OCc2ccccc2C#N)c1C,103%,50.5%,9.9% (active),41.4%,30.5%,40.9%,64.3%,42.8%
N#C/C(=C\c1ccc(F)cc1)n1nc2cccc(F)c2n1,33%,60.8%,-55.4% (active),18.9%,14.1%,20.8%,93.8%,16.4%
CCCCOc1nc2ccc(OC)cc2cc1-c1cc(-c2ccc(Cl)cc2)nc(-c2ccc(Cl)cc2)c1,97.4%,105%,107%,102%,97.5%,102%,109%,104%
COC(=O)C(Cc1ccccc1)NC(=O)NC(=O)NC(=O)CI (stereo unspecified),59.3%,79%,24.4%,-28.4% (active),41.3%,94.5%,95.9%,96.7%
COc1ccc2[nH]c(-c3ccccc3)c(/C=C(\C#N)S(=O)(=O)c3ccccc3)c2c1,38.1%,64.5%,2.24% (active),35.6%,26.2%,31.4%,68.4%,33.4%
CCOC(=O)c1cn2ncnc(Oc3ccc(NC(=O)NCCN4CCOCC4)c(Cl)c3)c2c1C,80.6%,96.5%,97.3%,94.1%,88.5%,94.7%,110%,103%
O=c1[nH][n+](-c2ccc(Br)cc2)no1,28.1%,83.1%,22.6%,36.8%,32.8%,79%,12.7%,23.3%
COc1cc(/C=C2\C(=O)Nc3ccc(Br)cc32)cc(OC)c1OC,53.2%,58.3%,21.2%,36.1%,24.2%,37.3%,67.6%,47.8%
COc1ccc2sc3c(NCCCN(C)C)nc4ccccc4c3c(=O)c2c1,93.6%,69.4%,-46.9% (active),-77.2% (active),41.5%,-88.7% (active),-90.8% (active),-47.2% (active)
COc1cc(C(=O)/C=C/c2ccc(OCCCCCC[P+](c3ccccc3)(c3ccccc3)c3ccccc3)cc2)cc(OC)c1OC,-21.5% (active),-47.6% (active),-58.9% (active),-80.4% (active),-68.1% (active),-77.3% (active),-20.3% (active),-86.8% (active)
Oc1ccc(CCl)c2cccnc12,30.3%,66.7%,84.8%,41.5%,5.57% (active),15.4%,91.3%,82%
O=c1c2cc(C(F)(F)F)ccc2sc2c(NCCCNCCO)nc3ccccc3c12,-6.02% (active),86.1%,-73% (active),-75.9% (active),-59.7% (active),-72.8% (active),-89.8% (active),-67.8% (active)
C=C1C(=O)O[C@H]2[C@H]1CC/C(COC(=O)NCCOCCOCC(=O)Nc1ccc(OC)c(C(N)=O)c1O)=C\CC[C@@]1(C)O[C@@H]21,47.8%,68.6%,53.7%,18.5%,32%,32.8%,90.4%,95.2%

Structure (SMILES),growth (T-47D breast),growth (BT-549 breast),growth (MDA-MB-435 melanoma),growth (SW-620 colon),growth (MCF7 breast),growth (HCT-116 colon),growth (HCC-2998 colon),growth (KM12 colon)
COc1ccc(/C=N/Nc2cc(=O)[nH]c3ccc(Cl)cc23)cc1,42.4%,32.1%,43.2%,37.9%,35.2%,8.92% (active),88.8%,46.6%
CCN(CC)S(=O)(=O)c1ccc(NC(=O)CSc2nnc(C)n2-c2ccccc2)cc1,106%,117%,99.2%,105%,113%,102%,109%,104%
COc1ccc(C(=O)N=Nc2c(O)n(C)c3ccccc23)cc1,61.9%,103%,103%,97.3%,61.3%,99.7%,117%,95.5%
COc1ccc(-c2nc(NN)c3c(C)nn(-c4ccc(F)cc4)c3n2)cc1,38.6%,46.8%,0.816% (active),22.9%,26.2%,18.7%,76.6%,29.1%
O=C(/C=C/c1ccc([N+](=O)[O-])o1)NNC(=O)c1cc2ccccc2cc1O,2.44% (active),-4.88% (active),-13.3% (active),-5.85% (active),32.9%,-100% (active),-18.4% (active),11.6%
COc1ccc(/C=C(\C#N)n2nnc3c(F)cccc32)cc1,16.1%,45.4%,-78.4% (active),15.6%,18.8%,8.75% (active),1.33% (active),7.96% (active)
COc1cc(/C=C/c2ccccc2)cc(OC)c1,77.9%,101%,103%,100%,71.4%,92.4%,102%,95.6%
Cc1cc2nc3ccc(N=Nc4ccc(N(C)C)cc4)cc3n(-c3ccccc3)c-2cc1=N,-57.2% (active),-82.2% (active),-97.5% (active),-88.9% (active),-65.1% (active),-60.2% (active),-81.8% (active),-91.2% (active)
C=CCNc1ccc2c3c(cccc13)C(=O)N(N1C(=O)c3cccc4cccc(c34)C1=O)C2=O,96.5%,105%,101%,108%,87.4%,99.6%,107%,105%
Nc1cc2c(cc1Br)-c1cc(Cl)ccc1C2=O,91.7%,121%,117%,109%,57.9%,96.1%,114%,98.6%
C/C(=C\C(=O)c1ccc(Cl)cc1)c1ccc(Cl)cc1,85.8%,103%,102%,99.3%,19.4%,101%,82.2%,26.2%
CC(=O)OC[C@H]1OC(Sc2sc(C(=O)c3ccc(C)cc3)c(N)c2-c2nc3ccccc3s2)[C@H](OC(C)=O)[C@@H](OC(C)=O)[C@@H]1OC(C)=O (stereo partly specified),69.7%,83.4%,77.4%,53.4%,73.6%,39.3%,94.2%,80.6%
O=C(CSc1nccc(Nc2ccc(S(=O)(=O)Nc3nccs3)cc2)n1)c1ccc(C(F)(F)F)cc1,82.1%,88.2%,99%,102%,94.2%,86.7%,112%,106%
O=C(Nc1nc2ccc(F)cc2s1)c1cccnc1Nc1ccc(Cl)cc1Cl,0.802% (active),-9.44% (active),26.3%,20.2%,13%,11%,8.35% (active),9.49% (active)
COc1ccc(OC)c(/C=C2\Oc3cc(OCCN4CCC(Cc5ccccc5)CC4)ccc3C2=O)c1,63.1%,89.8%,87.3%,74.5%,77.3%,73%,19.7%,92.9%
O=C(Cc1ccc(F)c(Cl)c1)Nc1cc(C2(C(F)(F)F)CC2)nn1Cc1ccccc1,64.9%,77.7%,87.8%,82.7%,81%,60.4%,104%,85.5%
